Screening results from PubChem BioAssay.
MARV entry inh: qHTS for inhibitors of binding or entry into cells for Marburg Virus; 300,000 compounds, 1.8% hits; AID 540276, 2011; Potency, µM (doses to about 37.8 µM), actives largely listed as inhibitors; Marburg virus pseudotyped entry inhibition, cell reporter; calls by dose curve; tested in HEK293 cells
LASV entry inh: qHTS for Inhibitors of binding or entry into cells for Lassa Virus; 300,000 compounds, 1.2% hits; AID 540256, 2011; Potency, µM (highest dose often 37.9 µM), actives largely listed as inhibitors; Lassa virus pseudotype entry inhibition, cell reporter; calls by dose curve; tested in HEK293 cells; note: nearly all actives have a fitted effect of over 50% in size
CHX counter: Cycloheximide Counterscreen for Small Molecule Inhibitors of Shiga Toxin; cell reporter, cycloheximide protein synthesis inhibition counterscreen; max response, %; 300,000 compounds, 12% hits; AID 2314, 2010; in the data active = max response mostly above about 13%, no sharp cut-off; inactive = mostly below about 14%; note: read at 38.3 µM for the half of the compounds with a filed dose
Pf growth 96h: Primary qHTS for delayed death inhibitors of the malarial parasite plastid, 96 hour incubation; Potency, µM (titrated, usually from 28.7 µM), actives largely listed as inhibitors; 320,000 compounds, 6.9% hits; AID 504834, 2011; P. falciparum luciferase reporter growth, 96 h
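Plates of compound plus infected erythrocytes (2% hematocrit, 0.05% parasitemia final) incubate 96 hours, 37 C, 5% CO2. Detection reagent added; reduced luminescence from the parasites' luciferase reporter flags inhibition.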
Shiga inhibitor: A qHTS for Small Molecule Inhibitors of Shiga Toxin | Vero cells, Shiga toxin protein synthesis inhibition reporter | 290,000 compounds, 9.2% hits | inhibition, % at 38.7 µM; in the data active = inhibition mostly above about 28%, no sharp cut-off; inactive = mostly below about 43%
Pf growth 48h: Primary qHTS for delayed death inhibitors of the malarial parasite plastid, 48 hour incubation; P. falciparum luciferase growth in erythrocytes, 48 h; 310,000 compounds, 5.9% hits; Potency, µM (titrated, usually from 28.7 µM), usual class: inhibitors
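Firefly luciferase activity from engineered P. falciparum reports growth; inhibitors lower the luminescent signal. Cultures contained 2% hematocrit erythrocytes at 0.1% final parasitemia.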
A number is an active result; – = inactive; ? = inconclusive; · = not tested or not shown. This is a sample that favours compounds with a hit; in the whole collection about 19% have one here. Unless noted, calls come from the whole dose curve; as a rule, active = well fitted inhibition curve with a large enough effect; inconclusive = small, poorly fitted or top-dose-only effect, or another doubt; inactive = no such curve, though single readings can be large or run the other way.

SMILES	MARV entry inh	LASV entry inh	CHX counter	Pf growth 96h	Shiga inhibitor	Pf growth 48h
O=C1Nc2ccc(C(=O)c3ccco3)cc2/C1=C/c1cc(Cl)c(O)c(Cl)c1	·	3.1µM	·	·	·	·
c1ccc(Cn2c(Sc3nnnn3-c3ccccc3)nnc2-c2ccccc2)cc1	?	–	–	?	–	1.9µM
Cc1nnn(C23CC4CC(CC(CC(=O)Nc5cccc(F)c5)(C4)C2)C3)n1	?	–	–	–	–	?
NS(=O)(=O)c1ccc(NC(=S)Nc2ccn(Cc3cccc4ccccc34)n2)cc1	6.31µM	3.55µM	–	–	–	?
COc1cc2c(=O)c(-c3ccc(O)cc3)coc2cc1OC1OC(CO)C(O)C(O)C1O (stereo not drawn)	?	–	–	–	–	–
C=CCN1C=C2C(=O)C(C)(OC(=O)CCC(=O)OC)C(=O)C(Br)=C2C=C1c1ccc(OC)cc1 (stereo not drawn)	·	·	–	?	–	15µM
C(=N\Nc1nc(-c2ccccc2)cs1)/c1ccncc1	–	?	42.8	?	51.1	–
CSc1ccc(CNc2ccc(C)c(C)c2)cc1	–	?	25.0	–	79.0	–
CCOP(=O)(OCC)c1nc(-c2ccc(C)cc2)oc1N1CCOCC1	–	–	·	·	·	·
COc1ccc2nc(-c3ccco3)c(-c3ccco3)nc2c1	–	–	54	–	–	·
CC(C)C[C@H]1CN=C(Nc2ccccc2)N1CC1CCC(C(C)(C)C)CC1 (stereo partly drawn)	·	·	·	7.4µM	·	8.3µM
COc1ccc(N2CCN(C(=O)c3ccc(CS(=O)Cc4ccc(C)cc4)o3)CC2)cc1 (stereo not drawn)	–	–	–	–	–	–
CCC(OC(=O)c1ccco1)C(=O)NCc1ccc2c(c1)OCO2 (stereo not drawn)	–	–	–	–	–	–
O=C(NNc1c(Cl)cccc1Cl)c1c(F)cccc1Cl	–	–	–	?	–	–
CC(=O)Nc1ccc2c(c1)ncn2C1CCCCC1	–	–	·	·	·	·
CC1(C)NC(=O)N(CC(O)COc2ccc(N3C(=O)c4ccccc4C3=O)cc2)C1=O (stereo not drawn)	–	–	–	–	–	–
COc1ccc(-n2c(-c3ccccc3)cc3c2CCCC3=O)cc1	?	?	–	?	–	?
O=C1NC(=Nc2ccccc2)/C(=C/c2ccco2)S1	–	–	–	?	–	?
CCC(=Nc1ccc2c(c1)CCC2)c1c(O)n(C)c(=O)n(C)c1=O	–	–	–	–	–	–
COCCN(C(=O)Nc1ccc(OC)cc1)c1nc2ccccc2s1	–	–	18	–	42	–
NS(=O)(=O)c1ccc(NC(=O)c2ccc3nccnc3c2)cc1	–	–	–	?	–	–
CCOC(=O)N1CCN(C(=O)C(CC)n2nc(C)c3sc4ccccc4c3c2=O)CC1 (stereo not drawn)	–	?	–	–	–	?
COc1ccc(CCNC(=O)CCc2c(C)nc3c(-c4ccc(F)cc4)c(C)nn3c2C)cc1OC	–	?	·	·	·	·
S=c1[nH]nc(COc2ccc3ccccc3c2)o1	?	–	–	9.3µM	43	–
Cc1cc(Nc2ccc(C(C)C)cc2)n2ncnc2n1	?	–	–	–	–	1µM
SMILES	MARV entry inh	LASV entry inh	CHX counter	Pf growth 96h	Shiga inhibitor	Pf growth 48h
CC(=O)N1CCCc2cc(S(=O)(=O)N3CCCC(C(=O)NCc4ccccc4Cl)C3)ccc21 (stereo not drawn)	·	–	–	–	–	?
CC(=O)c1ccc(NC(=O)CN2CCN(CC(=O)Nc3ccc(C(C)=O)cc3)CC2)cc1	?	–	–	–	–	–
CCOC(=O)C1(Cc2cccc(OC)c2)CCN(C/C=C/c2ccc(OC)cc2)CC1	?	?	–	–	–	?
CC(C(=O)Nc1ccc(S(=O)(=O)N2CCCCC2)cc1)N1CCN(c2ccccn2)CC1 (stereo not drawn)	·	·	–	–	–	–
CCN(CC)CC(O)Cn1c(-c2cccc(Cl)c2)nc2cc(C)c(C)cc21 (stereo not drawn)	·	·	23.9	–	45.1	–
Cc1cc(Nc2cccc(C(=O)O)c2)n2ncnc2n1	?	–	14	–	19	–
COc1ccc(C(=O)N/N=C\C(C)=C\c2ccccc2)cc1OC	–	?	·	·	·	·
CC1(C(=O)NC2CCCC2)CCC(=O)N1Cc1ccccc1 (stereo not drawn)	–	–	–	?	–	–
O=C(Nc1ccc2nc(-c3ccco3)c(-c3ccco3)nc2c1)N1CCCC1	·	·	30.1	·	61.6	·
Cc1ccc(C(=O)NCC2CCCO2)cc1[N+](=O)[O-] (stereo not drawn)	?	–	–	–	–	–
CC(C)c1cccc(C(C)C)c1OC(=O)NC(=O)c1c(F)cccc1F	·	·	–	–	–	?
O=C(Nc1ccc2c(c1)nc1n2CCSC1)c1ccco1	?	?	–	–	–	–
N#Cc1c(-c2ccccc2)ccn(Cc2ccccc2Cl)c1=O	–	–	–	15µM	–	?
COc1ccc(NC(=O)C2=CC(c3ccco3)=NS(=O)(=O)N2C)cc1OC	–	–	–	–	–	–
Cc1[nH]c2ccc(Br)cc2c(=O)c1CN1CCCCCC1	·	·	–	–	–	10.4µM
O=S(=O)(Nc1ccc(-c2csc(-c3ccccc3)n2)cc1)c1ccc(F)cc1	–	–	–	–	–	?
COc1cc(/C=N/NC(=O)c2nonc2N)cc(OC)c1OC	–	–	32	–	87	–
CCOC(=O)N1CCN(C(=O)COC(=O)c2cc(Cl)c(O)c(Cl)c2)CC1	–	–	–	–	–	?
COc1ccc(C(=O)Oc2ccc(/C=N/Nc3ccc(Cl)c(C(=O)O)c3)cc2OC)cc1	–	–	21	–	93	–
O=C(Nc1ccccc1C(=O)Nc1nnc(C(F)(F)F)s1)c1ccccc1Cl	?	?	–	4.7µM	–	?
CC(=O)Nc1cccc(-c2csc(N)n2)c1	·	·	–	?	–	–
NC(=O)CSc1nc(-c2ccccc2)nc2c1CCCC2	–	–	–	7.38µM	–	–
